Bioassay records deposited in PubChem BioAssay by several laboratories.
Only some compounds are listed: those with a hit (about 0.24% of all), similar ones and a draw of the others.
Bim-Bcl-W: human Bim-Bcl-W interaction inhibition. Q92843. bead-based flow cytometry, Bim peptide-Bcl-W binding. inhibition, % at 10 µM. actives 0.02% (n = 190,000);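 also: 0% = bound tracer without compound and 100% = peptide blocker; higher means less fluorescent Bim peptide bound to Bcl-W beads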
Bcl-B Bim block: disrupts Bim peptide binding to human Bcl-B; inhibition, % at 10 µM; Q9HD36; bead-based flow cytometry; actives 0.073% (n = 190,000);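 also: 0% = tracer peptide without compound and 100% = reference inhibitor peptide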
Bim-Bfl-1: inhibitors of Bim-Bfl-1 interaction, human | Bead-based flow cytometry, Bim-Bfl-1 binding inhibition | inhibition, % at 10 µM | actives 0.12% (n = 190,000);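 also: 0% = wells without compound plus tracer and 100% = blocker peptide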
PKD1 kinase inh: inhibitors of human PKD1 kinase; Q15139; PKD1 kinase fluorescence polarization assay; inhibition, % (no concentration beside the values); actives 0.056% (n = 200,000); AID 797; in the data active = inhibition above about 50%
Bcl-2 Bim block: disrupts Bim peptide binding to human Bcl-2; inhibition, % at 10 µM; actives 0.06% (n = 190,000); Bead-based flow cytometry, Bim peptide-Bcl-2 binding; in the data active = inhibition above about 40%;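 also: 0% = no compound wells with probe peptide and 100% = reference peptide inhibitor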
Target sequence (P10415 whole entry, looked up): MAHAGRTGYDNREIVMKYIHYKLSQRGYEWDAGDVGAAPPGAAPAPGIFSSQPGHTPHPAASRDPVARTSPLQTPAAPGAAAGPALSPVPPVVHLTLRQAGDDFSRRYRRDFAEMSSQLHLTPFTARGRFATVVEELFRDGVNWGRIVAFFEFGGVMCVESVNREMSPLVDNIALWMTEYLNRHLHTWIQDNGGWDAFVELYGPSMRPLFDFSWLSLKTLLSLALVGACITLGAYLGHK
Bim-Bcl-XL: disrupts Bim peptide binding to human Bcl-XL; actives 0.04% (n = 190,000); inhibition, % at 10 µM; Q07817; bead flow cytometry, fluorescence
Bim-Bcl-XL DR: Bim-Bcl-XL interaction regulation, dose confirmation. inhibition of binding at 100 µM. bead-based flow cytometry, Bim-Bcl-XL binding. 40 tested, under 10 active. shares compounds with Bim-Bfl-1; call rule not given here
* = called active by the depositor; · = no result shown. Rule as the data show it, unless noted: active = inhibition above about 40%.

SMILES	Bim-Bcl-W	Bcl-B Bim block	Bim-Bfl-1	PKD1 kinase inh	Bcl-2 Bim block	Bim-Bcl-XL	Bim-Bcl-XL DR
O=C(C1CCC(Cn2c(=S)[nH]c3ccccc3c2=O)CC1)N1CCN(c2ccccc2)CC1 (centres undefined)	·	·	·	-8.8	·	·	·
CNC(CC(=O)c1ccc([N+](=O)[O-])cc1)C(Cl)(Cl)Cl (centres undefined)	3.0	4.0	55.0*	-2.5	11.0	2.0	2.35
O=C(O)c1cc(NC(=O)c2ccccc2[N+](=O)[O-])ccc1O	-1.0	-1.0	-3.0	-0.8	-2.0	-5.0	·
O=C1c2ccccc2C(=O)N1CN(C(=O)COc1ccc(Cl)cc1Cl)c1cccc(F)c1	2.0	16.0	-5.0	-0.4	0.0	-2.0	-1.37
CCOC(=O)c1cnn(-c2ncnc3c2cnn3Cc2ccccc2)c1N	·	·	·	-8.1	·	·	·
CCc1ccc(Nc2nnc(SCC(=O)NCCN3C(=O)CSC3=O)s2)cc1	0.0	-3.0	-9.0	-0.8	-4.0	-6.0	·
COc1ccccc1-n1c(-c2ccccc2)c[nH]c1=S	3.0	-20.0	22.0	-11.8	3.0	-2.0	2.08
COc1cc(N=C2SSNC2Cl)c(OC)cc1Cl (centres undefined)	·	·	·	·	·	·	10.5
CC(C)(C)NC(=O)C(c1ccc(O)cc1)N(C(=O)Cn1nnc(-c2ccc(F)cc2)n1)c1ccccc1F (centres undefined)	2.0	1.0	-1.0	-11.9	1.0	0.0	·
Cc1ccc(-c2cc(C(=O)Nc3nccs3)c3ccccc3n2)o1	4.0	-3.0	37.0	-0.7	11.0	0.0	-0.506
CCNc1nc(ON=C(C)C)nc(N(C)C)n1	0.0	-7.0	0.0	-4.4	-2.0	-5.0	·
COc1cc(CNc2ccc3[nH]c(=O)[nH]c3c2)cc(Br)c1OCC(=O)NC(C)(C)C	21.0	-8.0	9.0	0.9	-3.0	2.0	2.86
O=C(CCN1C(=O)/C(=C\c2cccs2)SC1=S)NC1=NCCS1	-1.0	-2.0	-3.0	7.9	-2.0	-4.0	·
CCOc1ccccc1CNc1ccc(O)cc1	23.0	-15.0	44.0*	-11.7	11.0	4.0	0.0435
O=C(Nc1nnc(COc2ccc(Cl)cc2)s1)c1ccco1	-9.0	-43.0	23.0	7.9	-2.0	-15.0	-5.02
Cc1cc2nn(-c3cccc4ccccc34)nc2cc1N	13.0	-1.0	48.0*	1.2	15.0	4.0	1.95
COc1ccc(C2=Nn3c(nnc3-c3ccccc3OC)SC2)cc1OC	-4.0	-5.0	-12.0	-12.6	-6.0	-2.0	·
O=S(=O)(c1ccc2c(c1)OCCO2)N1CCN(Cc2ccc3c(c2)OCO3)CC1	1.0	-6.0	-11.0	0.8	-5.0	0.0	·
CC(=O)OCCCNc1cc(Sc2nc3ccccc3s2)c2nonc2c1[N+](=O)[O-]	11.0	-4.0	48.0*	4.8	2.0	3.0	4.68
